Reference: PubChem BioAssay (NCI)
Compounds without any hit were thinned out: in the full panel of roughly 79,000, 15% have a hit. Rule as the data show it: active = growth inhibition above about 70%; inactive = the rest.

Legend:
[1] = NCI Yeast Anticancer Drug Screen. Data for the rad50 strain (AID 155);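 also: 0% = growth of vehicle-only cultures of the same strain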; conditions: S. cerevisiae rad50 strain growth inhibition; at 50.0 µM; active compounds read high
How it was run: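 Growth of the mutant yeast was measured after compound exposure and referenced to vehicle-treated cultures.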

[2] = NCI Yeast Anticancer Drug Screen. Data for the mec2-1 strain (AID 157); conditions: S. cerevisiae mec2-1 strain, at 50.0 µM, active compounds read high
How it was run: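 Compounds were applied to mec2-1 yeast cells. Their growth was then compared with that of vehicle-treated cultures to give growth inhibition.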

[3] = NCI Yeast Anticancer Drug Screen. Data for the sgs1 mgt1 strain (AID 161);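 also: 0% = growth of cultures given vehicle only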; conditions: S. cerevisiae sgs1 mgt1 strain, at 50.0 µM, active compounds read high
How it was run: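 Percent growth inhibition was derived by comparing compound-exposed mutant yeast with vehicle-exposed cultures. The strain carries alterations in DNA damage repair.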

[4] = NCI Yeast Anticancer Drug Screen. Data for the cln2 rad14 strain (AID 165);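 also: 0% = growth equal to vehicle treated cultures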; conditions: S. cerevisiae cln2 rad14 strain, at 50.0 µM, active compounds read high
How it was run: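 Strain: cln2 rad14 yeast, altered in cell cycle control and DNA damage repair. Read-out: growth inhibition vs vehicle.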

[5] = NCI Yeast Anticancer Drug Screen. Data for the bub3 strain (AID 167); conditions: S. cerevisiae bub3 mutant strain, at 50.0 µM, active compounds read high
How it was run: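 Whole-cell yeast assay. The mutant strain was incubated with compounds, and growth inhibition was determined by comparison with vehicle-treated cells.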

[6] = NCI Yeast Anticancer Drug Screen. Data for the mlh1 rad18 strain (AID 175); conditions: S. cerevisiae mlh1 rad18 strain growth inhibition; at 50.0 µM; active compounds read high
How it was run: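 A repair-deficient yeast strain is exposed to test compound, and growth is scored relative to vehicle-treated controls.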

Measured: growth inhibition

N#CCC(=O)N1CCc2ccccc2C1
inactive: [1] -30.9% | [2] 0.45% | [3] 1.85% | [4] -79.7% | [5] 9.6% | [6] 14.2%

Cn1nc2ccc3nccc(NCCNCCO)c3c2n1
inactive: [1] -3.65% | [2] -8.8% | [3] -4.65% | [4] 7.4% | [5] -4.8% | [6] -9.65%

Cc1cn(C2CCCCC2O)c(=O)[nH]c1=O (stereo not given)
inactive: [1] -15.8% | [2] -14% | [3] -2.85% | [4] 12.6% | [5] -15.1% | [6] -16.9%

O=C1/C(=C/c2ccccc2)SC(=S)N1C1c2ccccc2Oc2ccccc21
inactive: [1] 35.4% | [2] 14.6% | [3] 53.8% | [4] 38.8% | [5] 5.25% | [6] 30.1%

[N-]=[N+]=C(C(=O)N1CCCC1=O)S(=O)(=O)c1ccccc1
inactive: [1] -17.3% | [2] -12.4% | [3] -17.9% | [4] 5.45% | [5] -14.4% | [6] 2.45%

Cc1c(C)c2cc3ccc(Cl)cc3nc2c2ccccc12
inactive: [1] -7.65% | [2] -16.9% | [3] 2.75% | [4] -21.6% | [5] 2.9% | [6] 1.7%

COc1ccccc1C1CCCCC1SCC(=O)O (stereo not given)
inactive: [1] 19.4% | [2] 11.7% | [3] 2.05% | [4] 9.35% | [5] 6.75% | [6] -18.4%

COc1ccc(Cc2cc(OC)c(OC)c(OC)c2)cc1
inactive: [1] 13.2% | [2] -0.3% | [3] 7.7% | [4] 0% | [5] 31.8% | [6] -27.6%

CCCOC(=O)C(O)c1ccc(C)cc1 (stereo not given)
inactive: [1] -1.5% | [2] -11.8% | [3] 12.9% | [4] -3.75% | [5] 5.7% | [6] -14.7%

CCN(CC)CCOC(=O)Cc1ccc2c(=O)cc(-c3ccc(C)cc3)oc2c1
inactive: [1] 7.75% | [2] -18.4% | [3] -13.6% | [4] 0.75% | [5] -1.55% | [6] -54.5%

COC(=O)/C=C(\C(=O)OC)C1=C(N2CCCC2)CC(C)(C)CC1=O
inactive: [1] -7.8% | [2] -14.9% | [3] -14.1% | [4] -14.3% | [5] -14.3% | [6] -1.1%

CCOC(=O)CCC(NC(=O)N1CCN(c2c(C)nc(C)[nH]c2=O)CC1)C(=O)OCC (stereo not given)
inactive: [1] 11.6% | [2] -0.1% | [3] 10.6% | [4] -4.7% | [5] 12.7% | [6] 18.6%

O=C(c1ccccc1)C1(Cl)CCCCC1
inactive: [1] -9.95% | [2] -12.6% | [3] -10.8% | [4] -8.45% | [5] -5.15% | [6] 15.6%

CCC(O)(c1ccc(OC)cc1)C(c1ccc(OCc2ccccc2)cc1)c1ccc(OCc2ccccc2)cc1 (stereo not given)
inactive: [1] 18.9% | [2] -22.2% | [3] 5.5% | [4] 10.8% | [5] -10.1% | [6] -12.9%

Oc1ccc2ccccc2c1C(c1ccccc1)N1CCOCC1 (stereo not given)
inactive: [1] -2.5% | [2] -11% | [3] -5.9% | [4] -24.7% | [5] -12.4% | [6] -15.2%

CC(O)CNC(=O)CC(C)CC(C)(C)C (stereo not given)
inactive: [1] 45.7% | [2] 19.9% | [3] 24.9% | [4] 13.4% | [5] 25.4% | [6] 34%

COC(=O)c1c2c(cc3c1CC1(Cc4cc5c(cc4C1=O)CCC5)C3)CCC2 (stereo not given)
inactive: [1] -23.4% | [2] -37% | [3] -2.4% | [4] 0.45% | [5] 10.8% | [6] 3.3%

O=C1NNCc2c1sc1ccccc21
inactive: [1] 0.25% | [2] -4.15% | [3] -17.4% | [4] -41.3% | [5] -11.7% | [6] 4.6%

O=c1c2ncccc2cc2n1CCc1c-2[nH]c2ccccc12
inactive: [1] -15.3% | [2] -15.9% | [3] 6.3% | [4] -4.75% | [5] -1.1% | [6] -0.2%

O=C(NN1C(=O)CS(=O)(=O)C1c1ccccc1F)c1ccncc1 (stereo not given)
inactive: [1] -8% | [2] -4.4% | [3] 8.3% | [4] -9.35% | [5] -0.1% | [6] 7.75%
